Hit rate of the full screen: of about 85,000 compounds, about 440 (0.52%) showed an effect of 50% or more. The sample as a whole holds a higher share of strong results than the screen did.
Experiment: In vitro enzyme assay to detect hydrolysis of chlorophenol red-beta-D-[…] directly proportional to the number of Toxoplasma stably expressing beta-galactosidase
Assay type: functional, organism-based, Toxoplasma gondii
Parameters: scale not given: in the data most compounds retested in dose-response had high values

SMILES | Percent Effect (50 µM) | Percent Effect (10 µM)
CCC(C)Cn1nc(COC)oc1=O (stereo not given) | 3.972% | 
CC1CN(C)CCC1=O (stereo not given) | 95.15% | 
NCCc1ccc(Cl)s1 | 19.11% | 
NCCc1ccsc1 | 4.76% | 
CC(C)(C)OC(=O)NC1CC2(CNC2)C1 | -10.31% | 
CC(=O)N1N=C(c2cccnc2)CC1c1ccco1 (stereo not given) | 88.79% | 
C[C@@H]1CN(Cc2ccsc2)C[C@]12CCN(Cc1cccnc1)C2=O.O=C(O)C(F)(F)F.O=C(O)C(F)(F)F |  | -1.478%
NC1CCN(CC(F)F)C1 (stereo not given) | -7.731% | 
COc1cccc(N2CCNCC2C)c1 (stereo not given) | 93.04% | 
CN1CCN(c2cccc(C#N)n2)CC1 | 4.938% | 
CN(C)c1ncc2c(n1)C1(CCN(CC3CC3)C1)COC2.O=C(O)C(F)(F)F (stereo not given) |  | -3.49%
CN1CCCN(C(=O)COc2ccc(C#N)cc2)CC1 | 10.92% | 
NC1CCN(CC(F)F)CC1 | 56.61% | 
Cn1cc(CCN)nn1 | 26.5% | 
CN1CCCN(C(=O)COc2ccccc2)CC1 | -9.111% | 
CC(C)N1CCN(Cc2nnnn2C2CC2)CC1 | -4.596% | 
NC1CCCCNC1=O (stereo not given) | 97.52% | 
NCCC1CSc2ccccc2O1 (stereo not given) | 65.01% | 
N[C@H]1[C@@H]2CC[C@H]1CN(CCn1cc(Cl)cn1)C2 | 17.19% | 
CC(C)CC(=O)NC1CC2(CCN(CCF)CC2)Oc2ccccc21.O=C(O)C(F)(F)F (stereo not given) |  | -26.74%
COc1ccc(C)cc1CC(=O)N1CCN(CC(C)O)CC1 (stereo not given) |  | -5.451%
Cn1c(CCN2CCN(c3ccc(O)cc3)CC2)nc2ccccc21 |  | 79.1%
CN1CCN2C(=O)N(C3CCCCC3)C[C@H]2C1 |  | -2.107%
COC[C@@H]1CCC[C@]12CN(Cc1cccc(C)n1)CCO2.O=C(O)C(F)(F)F.O=C(O)C(F)(F)F |  | -5.738%

SMILES | Percent Effect (50 µM) | Percent Effect (10 µM)
CCC(O)CN1CCN(C(=O)Cc2cc(C)ccc2OC)CC1 (stereo not given) |  | 16.53%
C1CC(NC2COC2)CCO1 | 12.23% | 
Cc1cnc(N2CCNCC2)s1 | 5.738% | 
CC1CNCCN1c1cccc2cnccc12 (stereo not given) | 3.081% | 
Cc1ccc(C(=O)N2C[C@@H]3OCCN(C)[C@@H]3C2)cn1.O=C(O)C(F)(F)F |  | 3.64%
Cc1nc(CO[C@H]2CN(Cc3ccccn3)[C@@H]3CCCO[C@H]23)cs1.O=C(O)C(F)(F)F.O=C(O)C(F)(F)F |  | 12.48%
O=C(C[C@@H]1COC[C@H]2CN(Cc3cccnc3)C[C@@H]12)N1CCCC1.O=C(O)C(F)(F)F.O=C(O)C(F)(F)F |  | -13.82%
c1nc(N2CCOCC2)nc2c1COCC21CCN(CC2CC2)C1 (stereo not given) |  | 63.85%
CN1CCN(c2ncnc3ccsc23)CC1 | -1.262% | 
CCN1CCN(Cc2nnnn2C2CC2)CC1 | 99.81% | 
OCC1CCC2(CCCC2)CN1 (stereo not given) | 23.34% | 
CN(CC(N)=O)C1Cc2ccccc2C1 | -5.488% | 
Fc1cnc(N2CCCC3(CCN(Cc4cccs4)C3)C2)nc1.O=C(O)C(F)(F)F.O=C(O)C(F)(F)F (stereo not given) |  | -7.824%
Cc1noc(C)c1CC(=O)N1CCN(C(C)(C)C)CC1 | 6.08% | 
COC[C@H]1CCC[C@]12CN(Cc1cccc(C)n1)CCO2 |  | 72.48%
O=C(C[C@@H]1COC[C@H]2CN(Cc3ccncc3)C[C@@H]12)N1CCCC1 |  | 95.78%
O=C(N[C@H]1COC[C@@H]1N1CCCCC1)c1cnc[nH]1 | 53.1% | 
CC1CN(C)CCN1Cc1nc(N)nc(N(C)C)n1 (stereo not given) | 17% | 
COc1ccc(CCN)c(Cl)c1 | 6.537% | 
CNC1CCNC1=O (stereo not given) | 22.45% | 
Cl.O=C1N(Cc2ccc(Cl)cc2)CCC12CCCNC2 (stereo not given) |  | -3.809%
CC(=O)N1CCC2(CC1)c1ncc(-c3cccnc3)n1CCN2C |  | -29.38%
NCC1CCN(CC(F)F)CC1 | 1.969% | 
CCc1cnc(N2CCNCC2)s1 | 54.04% | 

SMILES | Percent Effect (50 µM) | Percent Effect (10 µM)
Cc1cc(C(=O)N2C[C@@H]3CCCN[C@@H]3C2)cc(C)n1 | -13.26% | 
NCCCN1CCN(c2ccccc2)CC1 | 0.9017% | 
NCCc1ccc(F)cn1 | 2.533% | 
CNC(CCO)Cc1ccccc1 (stereo not given) | -16.85% | 
c1nc(N2CCNCC2)c2sccc2n1 | 52.15% | 
Cc1cc(C2CCCN2)on1 (stereo not given) | -7.97% | 
COCCN1CCN(c2ccc(OC)cc2)CC1 | -4.401% | 
CN[C@@H]1CCO[C@H]1c1cccnc1 | -18.11% | 
Cc1cc(CNC(C)Cn2cccn2)on1 (stereo not given) | 9.614% | 
NCCc1ccc(C(F)(F)F)cn1 | -0.7951% | 
CCCN1CCN(Cc2nccn2C)CC1 | 5.907% | 
CC[C@@H]1N(Cc2ccncc2)CCC[C@]12CCC(=O)N2C.O=C(O)C(F)(F)F.O=C(O)C(F)(F)F |  | -4.695%
c1cc2sccc2c(N2CCNCC2)n1 | 13.67% | 
COc1ccc(C)cc1CC(=O)N1CCN(C)CC1 | 93.86% | 
COc1ccc(Cl)c(N2CCNCC2)c1 | 12.14% | 
COc1cccc(C(C)N2CCNCC2)c1 (stereo not given) | -0.2947% | 
COCCN1CCC2(COCc3cnc(N4CCOCC4)nc32)C1.O=C(O)C(F)(F)F (stereo not given) |  | -0.4992%
O=C1CC(c2cccnc2)=NCCN1 | 42.08% | 
CCCn1nnnc1CN1CCN(CC)CC1 | -8.148% | 
Cc1ccc([C@@H](O)CN)cc1 | -14.41% | 
CCOC[C@@H]1CCC[C@@]12CN(Cc1cccnc1)CCO2 |  | -14.2%
N#Cc1ccccn1 | -5.392% | 
Cc1ncc(C(=O)N2C[C@@H]3CCCN[C@@H]3C2)c(C)n1 | 63.53% | 
O=C(O)C(F)(F)F.O=C(O)[C@]12CCCN(C3CCOC3)C[C@H]1CN(c1ncccn1)C2 (stereo not given in full) |  | 3.821%

SMILES | Percent Effect (50 µM) | Percent Effect (10 µM)
CO[C@@H]1CCN(Cc2ccccn2)[C@@H]2CN(Cc3ccco3)C[C@@H]21.O=C(O)C(F)(F)F.O=C(O)C(F)(F)F.O=C(O)C(F)(F)F |  | 93.58%
NCCC1COc2ccccc2O1 (stereo not given) | 1.961% | 
COCCNC(=O)[C@H]1C[C@@H]2CCN(Cc3ccncc3)C[C@H]2O1.O=C(O)C(F)(F)F.O=C(O)C(F)(F)F |  | 3.499%
CCc1nsc(N2CCNCC2)n1 | 12.31% | 
Fc1cnc(N2CCC3(CC2)CN(Cc2cccs2)CCO3)nc1.O=C(O)C(F)(F)F.O=C(O)C(F)(F)F |  | 21.36%
CO[C@H]1CCN(c2ncc(F)cn2)[C@@H]2CN(Cc3ccco3)C[C@H]12.O=C(O)C(F)(F)F.O=C(O)C(F)(F)F |  | 10.96%
O=C1C[C@H]2CC[C@@H](CN1)N2C1CSCCSC1 |  | -1.323%
O=C1NC[C@H]2NCCC[C@@H]12 | -10.77% | 
Cc1cc(C(=O)N2CC[C@H]3CC[C@@H](C2)N3)nc(C)n1 | 2.124% | 
C[S+](C)[c-]1c(=O)[nH]c(=O)n(CCc2ccc(F)cc2)c1=O |  | 11.54%
Cc1nc(C(=O)N[C@H]2COC[C@@H]2N2CCCCC2)cs1 |  | 24.19%
CC(c1nc(C(C)(C)C)no1)N1CCN(C)CC1 (stereo not given) | 8.823% | 
Cc1ncc(C(=O)N2C[C@@H]3CCCN[C@@H]3C2)cn1 | -7.245% | 
CC(C)N1CCN(Cc2ccc(N)nc2)CC1 | -5.951% | 
COc1ccc(CN2CC[C@@]3(O)CCCC[C@H]3C2)cn1 | -5.926% | 
CO[C@H]1CCN(Cc2ccccn2)[C@@H]2CN(Cc3ccco3)C[C@H]12.O=C(O)C(F)(F)F.O=C(O)C(F)(F)F.O=C(O)C(F)(F)F |  | -1.554%
Cc1nc(C)c(CN2CC3(CCNCC3)OC2=O)s1 | -5.089% | 
NCCc1cc(C(F)(F)F)ccn1 | 99.23% | 
COCCN1C(=O)CC[C@@H]2[C@@H]1CCN2Cc1c(C)noc1C.O=C(O)C(F)(F)F |  | 17.34%
CN1CCCN(C(=O)COc2ccc(Br)cc2)CC1 | 68.33% | 
O=C(N[C@H]1COC[C@@H]1N1CCCC1)c1c[nH]nc1C1CCCCC1 |  | 7.68%
Clc1cnccc1CN1CCC2(CCOC2)C1 (stereo not given) | 3.263% | 
O=C(C[C@H]1[C@H]2CN(Cc3ccncc3)C[C@@H]12)N1CCCC1.O=C(O)C(F)(F)F.O=C(O)C(F)(F)F |  | -5.891%
